Test results reported in PubChem BioAssay (EPA / NIEHS).
Active and inactive are the calls of the source. How the source made its calls: active means hit-call score of the fitted dose curve at least 0.9, where 1 is the maximum; inactive means score below 0.9.

read-out: Insulin Like Growth Factor 1 (IGF1), IGF1 (gene 3479); experiment: LTEA_HepaRG_IGF1: Life Technologies and Expression Analysis (LTEA) Assay for Insulin Like Growth Factor 1 (IGF1) using HepaRG (AID 2283506); details: mRNA level, 48 h; actives raise or lower the signal
Experimental: LTEA_HepaRG is a cell based, multiplexed-readout assay that uses HepaRG, a human liver cell line, with measurements taken at 48 hours after chemical dosing on a 96-well plate.LTEA_HepaRG_IGF1 is one of 102 assay component(s) measured in the LTEA HepaRG cell culture assay. It is a marker of Cell proliferation, survival, death.Data from the assay component LTEA_HepaRG_IGF1 was analyzed into 1 endpoint. This assay endpoint, LTEA_HepaRG_IGF1, was analyzed with bidirectional fitting relative to DMSO as the negative control and baseline of activity. Using a type of inducible reporter, measures of mRNA induction for gain or loss-of-signal activity can be used to understand regulation of transcription factor activity. To generalize the intended target to other relatable targets, this assay endpoint is annotated to the growth factor intended target family, where the subfamily is insulin-like.
A total of 1060 chemcials from the ToxCast library were tested in eight-point concentration-response experiments. Cell culture and cytotoxicity assays were conducted at Thermo Fisher Scientific's Custom Services facility (Madison, WI). A single lot of human HepaRG cells (Thermo Fisher Scientific, Frederick, MD) was used for the cell culture experiments. 96-well format collagen type I coated plates of human HepaRG cells were prepared using established methods. Briefly, cryopreserved HepaRG cells were thawed, plated at a density of approximately 100,000 cells/well in HepaRG Thaw, Plate, and General Purpose media (HPRG770, Thermo Fisher Scientific), and incubated for 48 hours. 0.5% DMSO was selected as vehicle control to balance the requisite need of DMSO in HepaRG cultures to maintain differentiation (for example, baseline metabolism, proportions of hepatocytes vs. cholangiocytes), while enabling further hepatic receptor pathway activation (for example, PXR and CAR) in response to chemical exposure. 48 hours after plating, the culture medium was replaced with HepaRG Serum-Free Incudtion Media. Cells were exposed to each test chemical in duplicate and maintained in CO2 incubators for another 48 hours. Chemical plates were thawed to room temperature and 200x concentrations of treatment groups were prepared. 8-point conentration-reponse curves were made with the highest exposure at 100 uM, followed by half-log dilutions, all in 0.5% DMSO. Each test plate contained variouse controls, induction positive controls (1mM phenobarbital), cytotoxicity positive controls ([…] aflatoxin B1), vehicle controls (0.5% DMSO), and total lysis controls (0.5% DMSO). Cell morphology images were taken using an Essen IncuCyte FLR automated microscope, with six 96-well plates imaged in about 24 minutes. Images were captured and exported and JPEG files. Spent culture media was transfered to black-well plates for the LDH assay, and remaining media was sorted at -80 C for later use. Cells were treated with RLT buffer and frozen until shipped for gene expression analysis. Total RNA was isolated from the cell suspension in 75 uL of Buffer RLT (Qiagen, Germantown, MD 20874) by Quintiles/Expression Analysis (Durham, NC) using a custom isolation procedure. Total RNA from each plate well was transferred to a preamplification plate. Fluidigm's 96.96 Dynamic ArrayTM (Fluidigm, Amsterdam, the Netherlands) technology was used for gene expression analyses by quantitative reverse transcription polymerase chain reaction (qRT-PCR, performed by Quintiles/Expression Analysis, Durham, NC)89. Standard TaqManTM Assays (Applied Biosystems/ThermoFisher Scientific, Foster City, CA) were used to assess the expression of 93 genes selected based on their selectivity and sensitivity to important hepatic receptors known to be modulated by environmental chemicals; importance in human hepatocyte functionality; and hepatotoxicity. […]

outcome, inactive:
CC/C(=C(/CC)c1ccc(O)cc1)c1ccc(O)cc1, O=C(O)c1ccccc1C(=O)OCc1ccccc1, Oc1ccccc1, Cc1cc2c(cc1C(F)(F)F)N(C(=O)Nc1ccc(Oc3cccnc3C)nc1)CC2, Cc1ccc(C(C)C)cc1, Oc1ccc2ccccc2c1, O=C1O[C@H]([C@@H](O)CO)C(O)=C1O, CCCCCCCCN(C)CCCCCCCC, CCOC(=O)O[C@H](C)OC(=O)c1ccc2c(c1)cc(C(=O)NC1CCN(C(C)C)CC1)n2Cc1cc(-c2ccc(Cl)s2)on1, Cc1cccc2ccccc12, O=c1[nH]sc2ccccc12, CC(O)CC(C)(C)O (stereo not given), CC1=CC(=O)/C(=C(/C)O)C(=O)O1, O=C(OCCCCCCOC(=O)c1ccccc1)c1ccccc1, O=C1c2ccccc2C(=O)N1CCc1noc(-c2ccc(CN3CCCCCC3)s2)n1, CCO[Si](CCCNC(N)=O)(OCC)OCC, CCCCOC(=O)CC(CC(=O)OCCCC)(OC(C)=O)C(=O)OCCCC, O=C=NCCCCCCN=C=O, O=C(O)Cn1c(=O)n(Cc2ccc(Br)cc2F)c(=O)c2ccc(Cl)cc21, CCCCCCCCCCCO, O=C(O)c1ccccc1-n1cc(C(=O)O)c(=O)c2cc(Nc3c(F)cc(F)cc3Cl)c(Cl)cc21, Cc1ncc(CO)c(CO)c1O, COCC(C)OCC(C)OCC(C)O (stereo not given)

AC50, active:
C[C@]12CC[C@@H]3c4ccc(O)cc4CC[C@H]3[C@@H]1CCC2=O 50 µM, CC[C@@H]1C[C@H](N(Cc2cc(C(F)(F)F)cc(C(F)(F)F)c2)C(C)=O)c2cc(C(F)(F)F)ccc2N1C(=O)OC(C)C 5.09 µM, OC12N=C(c3ccccc3)SC1Cc1cc(Cl)ccc12 (stereo not given) 13.3 µM, Clc1ccccc1C(c1ccccc1)(c1ccccc1)n1ccnc1 15.8 µM, Cc1ccc2oc(CN(Cc3ccccc3)C(=O)Nc3c(F)cc(F)cc3F)c(-c3ccc(Cl)cc3)c2c1 30.2 µM, O=C(O)Cc1cc(I)c(Oc2ccc(O)c(I)c2)c(I)c1 93.7 µM, CC[C@H](NC(=O)c1cc(F)ccc1NS(=O)(=O)c1cccc2cccnc12)c1ccccc1 12.4 µM, Cc1oc2c(NC(=O)c3c(Cl)cccc3Cl)cccc2c1C(C)(C)O 28.6 µM, CC(=O)N1CCN(c2ccc(OC[C@H]3CO[C@](Cn4ccnc4)(c4ccc(Cl)cc4Cl)O3)cc2)CC1 12.4 µM, Clc1cc(Cl)c2c(c1)N=C1CCCCCN1C2 5.03 µM, CC1(C)NC(=O)N(c2ccc([N+](=O)[O-])c(C(F)(F)F)c2)C1=O 69.2 µM, Cc1occc1C(=O)Nc1ccc(C(=O)N2CCC(F)(F)/C(=C\C(=O)N3CCC(N4CCCCC4)CC3)c3ccccc32)cc1 5.3 µM, NC(=O)c1nc(-c2cccc(-c3cc(F)ccc3OCC(F)(F)C(F)(F)F)c2)n[nH]1 83.2 µM, O=C(Nc1ccc(Cl)cc1)Nc1ccc(Cl)c(Cl)c1 24.4 µM, CC(C)(C)c1csc(-c2cc3cc(OCc4ccccc4CC(=O)O)ccc3o2)n1 12.4 µM, CN(C[C@@H](CC[N+]12CCC(C3CCCCC3)(CC1)CC2)c1ccc(Cl)c(Cl)c1)C(=O)c1cc(C(F)(F)F)cc(C(F)(F)F)c1 24.1 µM, C[C@]12CC[C@@H]3c4ccc(O)cc4CC[C@H]3[C@@H]1CC[C@H]2O 50 µM
